The text below walks through data of PubChem BioAssay AID1851 (National Center for Advancing Translational Sciences (NCATS), 2009).

Values joined by “and” are separate entries in the source; they are usually repeats but may differ in a detail not shown here. Identical values can stand only once. Hit rate of the full screen: of about 16,000 compounds, about 5,100 (32%) were called active. Another 25% or so got no clear call; they are omitted. The list shows a part of the results. Values without a mark were called inactive. Calls follow the shape of the dose curve; as a rule, active = well fitted curve in the direction sought with a large enough effect; inconclusive = small, poorly fitted or top-dose-only effect, or effect the other way; inactive = no such curve, though single readings can be large or run the other way. Square brackets hold non-standard residues; d marks the D form. Peptide text beside a SMILES is read from it.
% is scaled to controls: 0 for no effect and ±100 for the full control effect.

This assay deals with Cytochrome P450 3A4 (Homo sapiens) (UniProt P08684). Nature of the assay: Cytochrome panel assay with activity outcomes. The settings on record: recombinant CYP, pro-luciferin dealkylation, luminescence, p450-cyp3a4; series mostly up to 57.1 µM.
Sequence of Cytochrome P450 3A4 (Homo sapiens) (P08684 whole entry, looked up): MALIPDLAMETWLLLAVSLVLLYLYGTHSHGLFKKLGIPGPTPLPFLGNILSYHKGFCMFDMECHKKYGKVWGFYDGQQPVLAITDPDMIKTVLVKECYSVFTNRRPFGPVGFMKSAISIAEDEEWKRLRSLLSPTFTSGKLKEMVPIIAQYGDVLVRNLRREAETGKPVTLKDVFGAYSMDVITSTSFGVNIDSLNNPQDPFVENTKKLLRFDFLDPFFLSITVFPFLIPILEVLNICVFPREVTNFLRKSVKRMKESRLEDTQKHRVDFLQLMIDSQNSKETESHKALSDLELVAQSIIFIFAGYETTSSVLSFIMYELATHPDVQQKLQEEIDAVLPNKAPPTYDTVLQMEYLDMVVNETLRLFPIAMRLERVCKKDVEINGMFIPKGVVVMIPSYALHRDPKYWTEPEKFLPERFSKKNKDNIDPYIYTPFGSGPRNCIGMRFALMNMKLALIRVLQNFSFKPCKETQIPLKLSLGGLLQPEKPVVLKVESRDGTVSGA
`CCCC/C=C/C(NC(=O)c1ccc(-c2ccccc2)cc1)c1ccccc1` (stereo not given): the AC50 result is “inactive”.
Still for that read-out and setting: in the case of `Cc1ccc(S(=O)(=O)NC(CC(C)C)C(=O)Oc2ccc3c4c(c(=O)oc3c2)CCC4)cc1` (stereo not given) it was 14.1 µM (active).
Regarding `O=C(O)c1ccc(C(=O)Nc2cccc3ccccc23)c(C(=O)O)c1`, the activity, negative = inhibition is -18.5% [at 11.4 µM].
As for `Cc1c(NC(=O)CCCOc2ccccc2)cccc1[N+](=O)[O-]`, the AC50 was 14.1 µM (active).
On the same count and under the same terms, in the case of `COc1ccc(C(=O)N2CCC3(CCCN(Cc4ccncc4)C3)CC2)cc1` it was 7.94 µM (active); in that of `O=C(c1cnccn1)N1CCC2(CC1)CN(c1ccccc1)C2`, “inactive”.
The same measure, in the same setting: in the case of `Cc1cnc(CNc2ncnc3ccc(-c4ccoc4)cc23)cn1` it was 15.8 µM (active); in that of `CCCN(CCC)CCNC(=O)C1CCCN(S(=O)(=O)c2ccc3c(c2)oc(=O)n3C)C1` (stereo not given), “inactive”.
On to `Fc1ccc(-c2cnc(-c3cccs3)o2)cc1`, for which the AC50 result was “inactive”.
On to `COc1ccc(C(=O)N2CC3(CC(c4cccc([N+](=O)[O-])c4)=NO3)C[C@H]2C(=O)NCC(N)=O)cc1` (stereo not given in full), for which the activity, negative = inhibition is 15.2% [at 2.29 µM].
Still for that read-out and setting: in the case of `NCC(=O)N[C@H](CO)C(=O)O` (H-Gly-[dS]-OH) it was -9.24% [at 11.4 µM].
`C[C@]1(O)CC[C@H]2[C@H]3CC=C4N5CCN=C5CC[C@@]4(C)[C@H]3CC[C@@]21C`: the activity, negative = inhibition is -12.7% [at 11.4 µM].
In the case of `COc1ccc(O[C@H]2C=C[C@@H](c3ccccc3)O[C@H]2COC(=O)CC/C(C)=N\OC[C@@H](O)[C@H]2O[C@H]3OC(C)(C)O[C@H]3[C@@H]2O)cc1`, the AC50 was 3.98 µM (active).
As to `CC(C)CO/N=C1/[C@H]2O[C@@H]2[C@@H](O)[C@H]2[C@H]1CCn1c(=O)n(-c3ccccc3)c(=O)n12`, the activity, negative = inhibition is -14% [at 11.4 µM].
As to `Cc1ccc(S(=O)(=O)n2c3ccccc3c3nnc(C(=O)c4ccccc4)nc32)cc1`, the AC50 is 3.98 µM (active).
Regarding `c1ccc(CCNc2nnnn2-c2ccccc2)cc1`, the activity, negative = inhibition was -3.75% [at 2.29 µM].
In the case of `CCCOc1cc(N)ccc1C(=O)OCCN(CC)CC`, the activity, negative = inhibition was -30.4% [at 25.6 µM].
Regarding `COc1cc(/C=C/C(=O)Nc2cc(C(F)(F)F)ccc2Cl)cc(OC)c1OC`, the activity, negative = inhibition is -14.2% [at 11.4 µM].
Regarding `O=C(O)c1cc2ccccc2c(Cc2cc3ccccc3c(C(=O)O)c2O)c1O` (tested in a mixture with another compound), the AC50 result was “inactive”.
As for `NC(=NCCC[C@H](N)C(=O)O)NO`, the AC50 result was “inactive”.
Regarding `CN1CCN(c2ncnc3ccc(-c4cccnc4)cc23)CC1`, the AC50 is 15.8 µM (active).
For the compound `CCCc1nc2ccccc2c(C(=O)OCC(=O)Nc2cccc(S(=O)(=O)N3CCOCC3)c2)c1CC`, the activity, negative = inhibition was -27.2% [at 2.29 µM].
In the case of `COCCn1c(=O)c(-c2cc(F)cc(F)c2)nc2cnc(Nc3cccc(OC)c3)nc21`, the AC50 is 7.94 µM (active).
On the same count and under the same terms, in the case of `Cc1ccc(C(=O)NC2CCCCC2)cc1` it was “inactive”.
Take `Cc1ccccc1OCCCN1CCCC1`: the AC50 result was “inactive”.
Same read-out and setting: in the case of `O=c1c(-c2ccc(F)cc2)nc2cnc(Nc3ccccc3)nc2n1Cc1cccs1` it was “inactive”.
As to `O=[N+]([O-])c1ccc2ncccc2c1CCc1c([N+](=O)[O-])ccc2ncccc12`, the activity, negative = inhibition is -12.1% [at 11.4 µM].
On the same count and under the same terms, in the case of `C/C(C[n+]1ccccc1)=N\N=C(N)N` it was 2.37% [at 11.4 µM].
For `Cc1noc(C)c1-c1nccc(NCc2cccs2)n1`, the AC50 was 15.8 µM (active).
Regarding `C=CCn1c(SC(C)C(=O)NCc2ccc3c(c2)OCO3)nc2scc(-c3ccccc3)c2c1=O` (stereo not given), the AC50 is 0.562 µM (active).
Still for that read-out and setting: in the case of `O=c1c(-c2cc(F)cc(F)c2)nc2cnc(Oc3ccccc3)nc2n1C1CC1` it was “inactive”.
`CN(C)CCCn1c2ccccc2c2cnccc21`: the activity, negative = inhibition is -22.2% [at 11.4 µM].
As to `CCOC(=O)c1c(C)c(C(=O)N2CCN(C(=O)c3ccco3)CC2)c(C)n1C`, the AC50 entry is “inactive”.
The same measure, in the same setting: in the case of `CCN(CC)CCNC(=O)Cn1nc(-c2ccc(C)cc2)ccc1=O` it was “inactive”.
Same read-out and setting: in the case of `CCCCNC(=O)C1CCN(Cc2ccccn2)CC1` it was “inactive”; in that of `O=C(CCC1CCCCC1)Nc1c2c(nn1-c1ccc(F)cc1)CS(=O)(=O)C2`, 5.62 µM (active); in that of `S=C(NCCSCc1c(Cl)cccc1Cl)Nc1ccccc1`, 7.08 µM (active).
Same read-out and setting: in the case of `CN(CCc1ccccn1)c1ccc2c(c1)C(=O)c1ccccc1-2` it was 3.16 µM (active); in that of `Fc1ccc(NC(=S)NCCc2ccccc2)c(F)c1F`, “inactive”.
Consider `COCOc1ccc(Br)cc1C(=O)[C@H]1O[C@H]1c1cccc(OC)c1`, for which the AC50 is 3.98 µM (active).
Regarding `Cc1cccc(-n2nc([N+](=O)[O-])c(=NCc3cccnc3)n2O)c1`, the AC50 was 15.8 µM (active).
On the same count and under the same terms, in the case of `O=C(COc1ccc([N+](=O)[O-])cc1)NN=C1CCCC1` it was 25.1 µM (active); in that of `CC(C)C(C(=O)NCC1CCCO1)N(Cc1ccco1)C(=O)CNS(=O)(=O)c1ccc(F)cc1` (stereo not given), 5.01 µM (active).
On to `Cc1cnc(CNc2ncncc2-c2ccc3c(c2)OCO3)cn1`, for which the AC50 is 1.58 µM (active).
Turning to `Cc1ccc(C(=O)N/N=C\c2ccc[nH]2)cc1[N+](=O)[O-]`, the activity, negative = inhibition was 16.8% [at 2.29 µM].
The same measure, in the same setting: in the case of `O=C(O)c1cc2ccccc2c(S(=O)(=O)O)c1O` it was 1.86% [at 11.4 µM].
In the case of `COc1ccc(CNc2cc(-c3cccnc3)ncn2)c(OC)c1`, the AC50 is 1.58 µM (active).
Turning to `COCC1C2CC[C@H]3C(OCc4ccc(OC)cc4)OC[C@]4(C)[C@H]3C2=C(CN4C(=O)OC(C)(C)C)[C@H](C)C1COC` (stereo not given in full), the AC50 is 1.58 µM (active).
In the case of `Cc1cc(C)cc(OCC(=O)Nc2ccc3c4c(cccc24)CC3)c1`, the AC50 entry was “inactive”.
For `COCCNc1ncnc2ccc(-c3ccc(N(C)C)cc3)cc12`, the AC50 was 7.94 µM (active).
On the same count and under the same terms, in the case of `CC(C)NC[C@@H](O)COc1ccccc1-n1cccc1` it was “inactive”; in that of `c1ccc2c(CC3=NCCN3)cccc2c1`, “inactive”; in that of `OCCNc1nc2ccccc2[nH]1`, “inactive”.
For `COc1ccc(C(=O)Nc2cccc3c2C(=O)NC3=O)cc1S(=O)(=O)N1CCOCC1`, the activity, negative = inhibition is 1.45% [at 2.29 µM].
With `COC(=O)[C@@H]1C[C@H]1[C@@H](NC(=O)c1cc(C)nn1C)c1ccccc1`, the half-maximal activity concentration (AC50) was 10 µM (active).
On the same count and under the same terms, in the case of `C=C(CC)C(=O)c1ccc(OCC(=O)O)c(Cl)c1Cl` it was “inactive”; in that of `c1cncc(-c2nc(NCc3cccs3)c3ccccc3n2)c1`, 2 µM (active); in that of `CCOC(=O)c1cccc(C(=O)OCC)n1`, “inactive”.
As to `COc1cc(/C=C(/NC(=O)c2ccccc2)C(=O)Nc2ccccc2)c([N+](=O)[O-])cc1OC`, the AC50 was 0.794 µM (active).
With `COCCn1c(=O)c(-c2cccs2)nc2cnc(N3CCNCC3)nc21`, the AC50 is 15.8 µM (active).
`O=C(O)c1cc(=O)[nH]c(SCc2ccccc2)n1`: the activity, negative = inhibition was 0.661% [at 11.4 µM].
`FC(F)(F)c1ccccc1-c1cc(NCc2cccs2)ncn1`: the AC50 result is “inactive”.
The same measure, in the same setting: in the case of `O=C(NC1CCCCC1)C(c1ccccc1)N1CCOCC1` (stereo not given) it was 11.2 µM (active).
Turning to `Cc1cccc(CNc2cc(-c3ccoc3)ncn2)c1`, the AC50 is 7.94 µM (active).
For `c1ccc(N2CCN(CCCOc3ccc4c(c3)OCO4)CC2)cc1`, the AC50 was 3.16 µM (active).
Same read-out and setting: in the case of `O=C1c2ccccc2C(=O)N1CCSC(=S)N1CCOCC1` it was “inactive”; in that of `CCCCCCCCN1C(=O)N(C)C(N(O)C(=O)NC)C1(C)C` (stereo not given), 6.31 µM (active).
For `CON(C)C(=O)c1nnc2c(n1)[nH]c1ccccc12`, the activity, negative = inhibition was -23% [at 11.4 µM].
`CC(Sc1nc(NCc2ccccc2)nc(N(C)C)n1)C(=O)Nc1ccccc1` (stereo not given): the activity, negative = inhibition was -9.99% [at 2.29 µM].
Consider `Fc1ccc2c(c1)C1C=CCC1C(c1cc3c(cc1Br)OCO3)N2` (stereo not given), for which the activity, negative = inhibition was -4.14% [at 2.29 µM].
In the case of `COc1cc(NC(=S)NC(=O)c2c(OC)cccc2OC)ccc1NC(=O)c1cccs1`, the AC50 was 3.16 µM (active).
In the case of `Cc1ccccc1NS(=O)(=O)c1ccc2[nH]cc(C(=O)NCCCN3CCOCC3)c(=O)c2c1`, the AC50 was 2 µM (active).
For `Cc1cccc(-n2c(Cn3nc(C)c([N+](=O)[O-])c3C)n[nH]c2=S)c1`, the activity, negative = inhibition was -17% [at 2.29 µM].
Turning to `O=C(N/N=C/C1CCCCC1)c1ccccn1`, the activity, negative = inhibition was -7.05% [at 11.4 µM].
Turning to `Clc1ccc(-c2nnc(-c3ccccc3)c(N3CCSCC3)n2)cc1`, the AC50 entry is “inactive”.
Still for that read-out and setting: in the case of `CCn1c(SCC(=O)N2CCN(S(=O)(=O)c3ccccc3)CC2)nnc1-c1cccs1` it was 1.12 µM (active); in that of `COC(=O)[C@@]1(Cc2ccc(OC)cc2)[C@@H]2[C@@H](CC(=O)[C@H]2CC(=O)C(=O)N(C)C)CN1C(=O)c1ccccc1`, 1 µM (active); in that of `Cc1nc2cnc(N3CCOCC3)nc2n(C)c1=O`, “inactive”.
As for `CCOC(=O)c1cc2sc(C)cc2n1CCCN1C(=O)c2ccccc2C1=O`, the AC50 was 3.16 µM (active).
Turning to `N[C@H](C(=O)O)[C@@H](O)c1cnc[nH]1`, the activity, negative = inhibition was -12.3% [at 11.4 µM].
On the same count and under the same terms, in the case of `C[C@@H]1CN2[C@H](c3ccc(Br)cc3)[C@H](C)CC[C@H]2C(=O)O1` it was -28.2% [at 11.4 µM].
Turning to `C[C@@H](CCc1ccccc1)NC[C@H](O)c1ccc(O)c(C(N)=O)c1`, the AC50 result is “inactive”.
`CN1CCN(c2ncc3ncc(=O)n(-c4ccccc4)c3n2)CC1`: the AC50 result was “inactive”.
On the same count and under the same terms, in the case of `CC(C)NCCOCCSc1ccc(Cl)cc1` it was “inactive”.
Take `Cc1nc2ccccc2nc(C)c1=NO`: the AC50 entry is “inactive”.
The same measure, in the same setting: in the case of `NC(=O)c1nn(-c2ccccc2)c(=O)cc1O` it was “inactive”; in that of `COc1ncc2nc(-c3cccs3)c(=O)n(CCC#N)c2n1`, 10 µM (active); in that of `C#CCCCO/N=C1/C[C@@H](O)[C@@H](O)[C@@H]2[C@@H]3C(=O)N(C4CCCCC4)C(=O)[C@H]3CC[C@@H]12`, 3.16 µM (active).
On the same count and under the same terms, in the case of `CC(C)C(NC(=O)C12CC3CC(CC(C3)C1)C2)C(=O)NC1=NCCS1` (stereo not given) it was 15.8 µM (active).
With `O=C(O)[C@@H](O)Cc1ccccn1`, the activity, negative = inhibition is 15.2% [at 11.4 µM].
With `COc1cccc(Cn2c(=O)c(CCc3ccccc3)nc3cnc(OC)nc32)c1`, the AC50 was 2.51 µM (active).
Same read-out and setting: in the case of `COc1cccc(Cn2c(=O)c(CCc3ccccc3)nc3cncnc32)c1` it was 2.51 µM (active); in that of `COc1cc(=O)n(C)c2c(OC[C@@H](O)C(C)(C)O)cccc12`, “inactive”.
On the same count and under the same terms, in the case of `COc1ccc(S(=O)(=O)N2CC3C4C=CC(C4)C3C2)cc1` (stereo not given) it was 14.1 µM (active).
Consider `O=C1C[C@@H](O)[C@@H](O)[C@H]2[C@@H]3C(=O)N(c4cccc(Oc5ccccc5)c4)C(=O)[C@@H]3CC[C@H]12`, for which the activity, negative = inhibition is -19.7% [at 11.4 µM] and -7.2% [at 11.4 µM].
